# Results from the supplement of paper PMC10849652.
# Of roughly 8,800 targets only a part is listed; those with a hit were picked by preference. About 0.5% of all pairs of compound and target were hits. A number with no mark means an inactive call.
# Key:
# Assay in all cases: log2 fold change, soluble protein after heating vs DMSO (PISA); higher = thermal stabilisation; K562 lysate, 10 uM; active = over 0.2 and 3.5 SD of the protein, either way, in both replicates (recomputed)
# [1] = compound: C#Cc1cccc(Nc2ncnc3cc(OCCOC)c(OCCOC)cc23)c1 [erlotinib]
# Summary of the method: (§1)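 Following dounce homogenisation of K562 pellets in PBS pH 7.4 with 1 mM MgCl2, crude extract at 1 mg/mL protein was incubated for 30 min with 10 μM compound. Aliquots were then heated for 3 min over 48°C-58°C and pooled, NP-40 was added to 0.5% at 4°C, and soluble protein was recovered as the supernatant at 21,000xg for 90 min. Channel-sum-equalised TMTpro 16plex LC-MS/MS quantified this protein. Each value, from duplicates, is a log-two fold change in thermal stability relative to solvent controls.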
# [2] = compound: C/C(=N\NC(=O)C1=CC(=CC=C1)S(=O)(=O)N2CCOCC2)/C3=C(C=CC(=C3)Cl)O
# Summary of the method: as §1
# [3] = compound: C1=CC(=CC=C1C2=NC3=C(N2)C=C(C=C3)C(=O)N)OC4=CC=C(C=C4)Cl
# Summary of the method: as §1
# [4] = compound: C1=CC2=C(C=CC(=C2)/C=C\3/C(=O)NC(=NCC4=CC=CS4)S3)N=C1
# Summary of the method: as §1
# [5] = compound: C1=CC2=NC=CN=C2C=C1/C=C/3\C(=O)NC(=O)S3
# Summary of the method: as §1
# [6] = compound: C1=CC=C(C=C1)C2=NC(=C(N2)C3=CC=NC=C3)C4=CC(=C(C=C4)Cl)O
# Summary of the method: as §1
# [7] = compound: C1=CC=C2C(=C1)C3=NNC4=CC=CC(=C43)C2=O
# Summary of the method: as §1
# [8] = compound: C1CCN(C1)C(=O)NC2=CC=CC(=C2)NC3=NC=C(C(=N3)NCCC4=CN=CN4)Br
# Summary of the method: as §1
# [9] = compound: C1CN(CCC1(CC2=CC=C(C=C2)Cl)N)C3=NC=NC4=C3C=CN4
# Summary of the method: as §1
# [10] = compound: C1COCCN1CCN2C3=CC=CC=C3N=C2NC(=O)C4=CC(=CC=C4)[N+](=O)[O-] [IRAK-1-4 Inhibitor I]
# Summary of the method: as §1
# Sequence of UniProt Q9H8M5 (Q9H8M5 whole entry, looked up): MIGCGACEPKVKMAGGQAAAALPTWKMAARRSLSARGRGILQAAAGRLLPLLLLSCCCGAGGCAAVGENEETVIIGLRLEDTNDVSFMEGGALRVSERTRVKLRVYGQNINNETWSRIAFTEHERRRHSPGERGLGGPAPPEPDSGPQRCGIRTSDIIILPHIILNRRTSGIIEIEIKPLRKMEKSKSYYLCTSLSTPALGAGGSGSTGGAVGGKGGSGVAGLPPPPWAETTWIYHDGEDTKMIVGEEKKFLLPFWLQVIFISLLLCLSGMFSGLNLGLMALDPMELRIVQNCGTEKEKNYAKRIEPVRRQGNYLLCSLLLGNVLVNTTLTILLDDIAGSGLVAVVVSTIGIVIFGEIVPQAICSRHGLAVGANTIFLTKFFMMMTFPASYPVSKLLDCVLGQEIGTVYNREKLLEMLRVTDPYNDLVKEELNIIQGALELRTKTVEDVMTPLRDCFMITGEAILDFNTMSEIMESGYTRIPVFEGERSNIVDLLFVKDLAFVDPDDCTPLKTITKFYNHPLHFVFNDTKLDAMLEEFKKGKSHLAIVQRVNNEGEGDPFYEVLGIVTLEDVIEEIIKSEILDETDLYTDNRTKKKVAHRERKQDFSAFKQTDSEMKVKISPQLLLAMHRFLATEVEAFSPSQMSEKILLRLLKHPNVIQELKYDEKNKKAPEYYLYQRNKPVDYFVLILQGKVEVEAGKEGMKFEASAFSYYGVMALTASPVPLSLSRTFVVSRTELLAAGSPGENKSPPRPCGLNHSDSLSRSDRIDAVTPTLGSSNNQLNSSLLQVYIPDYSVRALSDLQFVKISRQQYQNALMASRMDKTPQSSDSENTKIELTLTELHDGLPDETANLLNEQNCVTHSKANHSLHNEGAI
# Sequence of UniProt O75122 (O75122 whole entry, looked up): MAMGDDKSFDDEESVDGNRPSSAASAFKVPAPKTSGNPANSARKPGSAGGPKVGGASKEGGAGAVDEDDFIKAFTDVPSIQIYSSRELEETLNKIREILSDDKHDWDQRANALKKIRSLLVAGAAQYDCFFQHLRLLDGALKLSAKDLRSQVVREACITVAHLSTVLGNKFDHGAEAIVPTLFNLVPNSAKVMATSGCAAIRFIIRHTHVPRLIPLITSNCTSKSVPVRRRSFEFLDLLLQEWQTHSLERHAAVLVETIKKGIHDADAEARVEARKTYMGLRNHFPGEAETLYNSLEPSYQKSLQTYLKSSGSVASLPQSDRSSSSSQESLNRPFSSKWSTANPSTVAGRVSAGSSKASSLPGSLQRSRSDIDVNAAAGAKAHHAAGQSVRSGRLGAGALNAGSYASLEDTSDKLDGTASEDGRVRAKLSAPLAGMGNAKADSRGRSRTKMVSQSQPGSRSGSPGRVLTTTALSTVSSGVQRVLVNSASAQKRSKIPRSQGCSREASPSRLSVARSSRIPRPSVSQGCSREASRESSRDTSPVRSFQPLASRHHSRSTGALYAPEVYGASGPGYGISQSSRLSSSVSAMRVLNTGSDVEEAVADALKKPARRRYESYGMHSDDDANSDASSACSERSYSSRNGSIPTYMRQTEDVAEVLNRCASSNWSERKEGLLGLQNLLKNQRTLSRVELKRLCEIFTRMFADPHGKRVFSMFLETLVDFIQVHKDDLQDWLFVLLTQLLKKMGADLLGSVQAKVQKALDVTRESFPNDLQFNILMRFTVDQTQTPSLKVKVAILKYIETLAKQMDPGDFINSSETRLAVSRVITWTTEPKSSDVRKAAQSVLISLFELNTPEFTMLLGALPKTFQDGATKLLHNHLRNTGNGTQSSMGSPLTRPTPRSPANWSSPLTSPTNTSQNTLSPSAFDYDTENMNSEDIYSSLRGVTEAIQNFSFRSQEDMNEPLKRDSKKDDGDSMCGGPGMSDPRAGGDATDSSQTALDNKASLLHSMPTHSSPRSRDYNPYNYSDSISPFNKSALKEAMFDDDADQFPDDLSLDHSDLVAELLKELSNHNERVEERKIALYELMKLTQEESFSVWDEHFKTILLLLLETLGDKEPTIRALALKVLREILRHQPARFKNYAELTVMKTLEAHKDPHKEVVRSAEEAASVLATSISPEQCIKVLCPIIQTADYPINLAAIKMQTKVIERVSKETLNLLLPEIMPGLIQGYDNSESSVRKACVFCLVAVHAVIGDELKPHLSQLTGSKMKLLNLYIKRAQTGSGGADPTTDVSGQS
# Sequence of UniProt O15111 (O15111 whole entry, looked up): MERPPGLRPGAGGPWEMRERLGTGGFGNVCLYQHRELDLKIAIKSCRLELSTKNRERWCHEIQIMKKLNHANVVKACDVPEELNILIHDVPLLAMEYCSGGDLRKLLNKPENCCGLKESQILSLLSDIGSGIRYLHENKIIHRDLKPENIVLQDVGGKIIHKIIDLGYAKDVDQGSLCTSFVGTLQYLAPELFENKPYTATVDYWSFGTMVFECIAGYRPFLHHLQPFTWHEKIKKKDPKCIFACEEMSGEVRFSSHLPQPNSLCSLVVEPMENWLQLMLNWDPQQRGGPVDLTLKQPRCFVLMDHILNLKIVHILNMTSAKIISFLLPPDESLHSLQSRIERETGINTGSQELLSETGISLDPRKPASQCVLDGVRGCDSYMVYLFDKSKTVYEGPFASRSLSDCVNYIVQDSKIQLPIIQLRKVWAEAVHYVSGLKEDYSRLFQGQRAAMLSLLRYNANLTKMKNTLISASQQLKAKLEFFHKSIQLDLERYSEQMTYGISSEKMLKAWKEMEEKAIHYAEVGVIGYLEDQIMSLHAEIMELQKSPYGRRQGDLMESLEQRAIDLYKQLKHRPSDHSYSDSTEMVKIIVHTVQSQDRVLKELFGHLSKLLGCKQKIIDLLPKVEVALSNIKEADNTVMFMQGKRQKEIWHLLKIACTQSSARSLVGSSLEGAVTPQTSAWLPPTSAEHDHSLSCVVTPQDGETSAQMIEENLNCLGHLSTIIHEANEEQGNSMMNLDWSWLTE
# Sequence of UniProt Q99766 (Q99766 whole entry, looked up): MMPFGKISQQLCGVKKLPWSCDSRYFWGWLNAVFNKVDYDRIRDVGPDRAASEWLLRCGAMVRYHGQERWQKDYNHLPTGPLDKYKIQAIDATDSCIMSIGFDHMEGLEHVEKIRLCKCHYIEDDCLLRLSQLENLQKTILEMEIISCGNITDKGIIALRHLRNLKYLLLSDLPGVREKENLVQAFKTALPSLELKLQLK
# Sequence of UniProt Q7Z460 (Q7Z460 whole entry, looked up): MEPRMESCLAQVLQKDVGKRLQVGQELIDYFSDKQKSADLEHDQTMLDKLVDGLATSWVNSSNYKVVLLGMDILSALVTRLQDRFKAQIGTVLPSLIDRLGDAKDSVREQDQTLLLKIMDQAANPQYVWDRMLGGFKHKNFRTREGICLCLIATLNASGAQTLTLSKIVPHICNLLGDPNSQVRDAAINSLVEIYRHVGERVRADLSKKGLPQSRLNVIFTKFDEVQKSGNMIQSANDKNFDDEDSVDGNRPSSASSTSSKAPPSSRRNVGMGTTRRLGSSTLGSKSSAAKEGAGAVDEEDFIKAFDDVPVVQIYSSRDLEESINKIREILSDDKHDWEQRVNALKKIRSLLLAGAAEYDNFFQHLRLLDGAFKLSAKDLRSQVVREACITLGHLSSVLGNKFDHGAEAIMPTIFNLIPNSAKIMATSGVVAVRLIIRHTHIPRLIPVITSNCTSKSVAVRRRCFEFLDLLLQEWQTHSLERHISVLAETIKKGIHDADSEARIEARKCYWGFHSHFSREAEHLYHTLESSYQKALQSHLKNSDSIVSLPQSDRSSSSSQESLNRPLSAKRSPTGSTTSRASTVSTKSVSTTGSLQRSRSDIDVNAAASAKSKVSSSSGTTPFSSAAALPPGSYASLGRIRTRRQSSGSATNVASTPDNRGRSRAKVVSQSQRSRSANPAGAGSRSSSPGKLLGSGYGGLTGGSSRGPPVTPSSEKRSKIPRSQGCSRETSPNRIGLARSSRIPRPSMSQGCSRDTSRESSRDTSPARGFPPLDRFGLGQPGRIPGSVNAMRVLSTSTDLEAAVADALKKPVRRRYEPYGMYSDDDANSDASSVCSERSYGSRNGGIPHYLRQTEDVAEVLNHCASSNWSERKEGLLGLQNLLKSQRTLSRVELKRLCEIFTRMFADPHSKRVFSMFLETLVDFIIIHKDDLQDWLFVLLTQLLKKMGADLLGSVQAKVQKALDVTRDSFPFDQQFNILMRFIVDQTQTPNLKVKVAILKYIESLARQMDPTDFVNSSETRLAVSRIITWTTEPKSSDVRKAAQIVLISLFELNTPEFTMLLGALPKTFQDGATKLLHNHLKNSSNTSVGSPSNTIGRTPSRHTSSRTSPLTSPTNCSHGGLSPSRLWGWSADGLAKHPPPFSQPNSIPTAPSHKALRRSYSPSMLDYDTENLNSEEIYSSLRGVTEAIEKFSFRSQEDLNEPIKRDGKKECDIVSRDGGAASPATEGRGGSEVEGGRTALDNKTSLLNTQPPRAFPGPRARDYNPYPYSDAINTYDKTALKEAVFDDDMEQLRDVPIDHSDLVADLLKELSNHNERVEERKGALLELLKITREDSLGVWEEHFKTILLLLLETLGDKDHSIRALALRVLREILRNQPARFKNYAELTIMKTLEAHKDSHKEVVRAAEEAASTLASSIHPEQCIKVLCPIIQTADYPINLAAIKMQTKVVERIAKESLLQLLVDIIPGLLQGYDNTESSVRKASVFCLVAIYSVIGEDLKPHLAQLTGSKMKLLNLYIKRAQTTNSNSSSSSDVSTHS
# Sequence of UniProt Q5EBM0 (Q5EBM0 whole entry, looked up): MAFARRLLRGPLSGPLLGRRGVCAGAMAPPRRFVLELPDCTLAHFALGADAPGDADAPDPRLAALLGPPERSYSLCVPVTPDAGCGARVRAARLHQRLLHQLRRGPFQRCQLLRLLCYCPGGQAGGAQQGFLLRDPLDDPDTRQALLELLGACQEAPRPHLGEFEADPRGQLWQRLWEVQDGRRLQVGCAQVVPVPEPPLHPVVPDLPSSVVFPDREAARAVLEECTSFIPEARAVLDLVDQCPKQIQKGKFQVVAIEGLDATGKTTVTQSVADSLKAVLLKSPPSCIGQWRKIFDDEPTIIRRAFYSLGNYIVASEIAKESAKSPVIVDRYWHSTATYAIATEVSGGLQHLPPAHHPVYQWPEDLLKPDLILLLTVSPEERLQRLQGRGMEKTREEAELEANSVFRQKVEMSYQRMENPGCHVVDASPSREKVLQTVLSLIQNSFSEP
Target,log2 fold change [1],log2 fold change [2],log2 fold change [3],log2 fold change [4],log2 fold change [5],log2 fold change [6],log2 fold change [7],log2 fold change [8],log2 fold change [9],log2 fold change [10]
CMPK2 (UniProt Q5EBM0),-0.019,0.07,0.006,-0.035,-0.016,0.004,-0.038,-0.03,0.031,0.024
CSDE1 isoform 4 (UniProt O75534),-0.025,0.009,-0.035,0.001,-0.023,-0.021,-0.002,0.016,-0.001,-0.017
CLPTM1L (UniProt Q96KA5),-0.019,0.014,-0.143,-0.01,0.009,-0.052,-0.197,-0.059,0.091,-0.01
DENND1B (UniProt Q6P3S1),-0.08,0.153,-0.13,0.04,0.19,0.019,0.007,–,–,0.014
COG6 (UniProt Q9Y2V7),-0.059,0.153,-0.074,-0.07,-0.008,0.015,0.024,0.008,0.077,0.006
CLASP2 isoform 3 (UniProt O75122),0.032,-0.014,-0.022,-0.032,-0.018,0,-0.024,-0.024,0.057,-0.012
CORO7 (UniProt P57737),-0.001,0.01,0.291,-0.089,–,-0.023,-0.047,-0.07,0.064,0.091
CNNM2 (UniProt Q9H8M5),-0.109,-0.206,0.038,0.058,–,-0.106,-0.029,0.045,0.201,0.098
DMAC2L (UniProt Q99766),-0.057,0.033,-0.017,0.008,-0.074,0.015,-0.066,-0.068,0.027,-0.005
CHUK (UniProt O15111),-0.005,0.114,-0.076,0.01,-0.019,0.022,0.015,-0.002,-0.002,-0.044
CLASP1 (UniProt Q7Z460),0.042,0.082,-0.029,-0.022,0.01,0.026,-0.041,-0.035,0.02,0.029
DBF4 (UniProt Q9UBU7),0.03,0.056,0.005,-0.033,-0.342 (active),0.098,-0.058,-0.068,-0.022,0.04
DOCK8 (UniProt Q8NF50),-0.001,-0.073,-0.016,0.018,0.005,0.017,-0.023,0.04,-0.021,0.014
